Source: PubChem
These entries were drawn from the full list.
Nrf2 block: Nrf2 pathway inhibition; A549 ARE-Fluc reporter, luciferase luminescence, 18-24 h; Potency, µM (top dose mostly 46 µM), for inactives: top-dose activity change, negative = inhibition, hits mostly inhibitors; 2.1% of 360,000 active; note: % is set by controls: 0 for no effect and ±100 for the full control effect; nearly all actives have a fitted effect of over 60% in size
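Two sequential reads on A549 ARE_Fluc cells exposed to compound for 18-24 h: a CellTiter-Fluor fluorescence read for viability, then a luciferase luminescence read for Nrf2/ARE activity.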
HepG2 viability: HepG2 cytotoxicity, counter-screen for TGF-b inhibitors. HepG2 CAGA-GFP viability, ATP luminescence, 18 h. Potency, µM (doses to about 46.1 µM), without a hit: at the highest dose activity change, negative = cytotoxicity, hits mostly cytotoxic. 0.76% of 410,000 active
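HepG2 CAGA-GFP cells (1000/well, DMEM with 1% FBS) received compound, then TGF-beta at 500 pg/mL final, and were incubated 18 hours at 37 degrees C. Viability was read by CellTiter-Glo luminescence. Media-only wells were set as complete cell-killing and DMSO as no toxicity.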
S2 tox: cell viability loss in ATXN counter-screen; S2 cells (HEK-293 line with an ATXN2-luciferase reporter) viability, CellTiter-Fluor protease fluorescence, 24 h; Potency, µM (series often up to 56.7 µM), most hits filed as cytotoxic; 0.49% of 400,000 active; note: nearly all actives have a fitted effect of over 40% in size
A549 viability: A549 cytotoxicity, counter-screen for Nrf2 inhibitors. Potency, µM (top dose mostly 46 µM), inactives show at the top dose activity change, negative = cytotoxicity, usual class: inhibitors. A549 ARE-Fluc cells, CellTiter-Fluor viability, 18-24 h. 0.16% of 390,000 active; note: % is set by controls: 0 for no effect and ±100 for the full control effect
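A549 ARE-Fluc cells in 5% FBS OPTI-MEM, 5000 cells/well, rested 2 h then exposed to compounds in concentration-response for 18-24 h at 37 °C. Viability by CellTiter-Fluor fluorescence (Ex 405/Em 525) after 30 min; luciferase luminescence (BugLite, 15 min, RT) read afterwards.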
TGFb inhibitor: inhibitors of TGF-b signaling | 1.2% of 410,000 active | HepG2 CAGA-GFP TGF-b/SMAD3 reporter, GFP fluorescence, 18 h; TGF-beta stimulated, 500 pg/mL final | Potency, µM (highest dose often 46.1 µM), for the others: at the top dose activity, negative = inhibition, actives largely listed as inhibitors; note: % is set by controls: 0 for no effect and ±100 for the full control effect; nearly all actives have a fitted effect of over 65% in size
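Inhibition of TGF-beta-driven CAGA-GFP reporter expression in HEPG2 cells is measured by cellular GFP fluorescence after 18 h stimulation with 500 pg/mL recombinant TGF-beta in 1% FBS medium at 37 degrees C.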
ATXN2 expr inh: inhibitors of ATXN2 expression; 0.72% of 360,000 active; HEK-293 ATXN2-luciferase reporter, luminescence, 24 h; Potency, µM (highest dose often 57 µM), without a hit: at the highest dose activity change, negative = inhibition, usual class: inhibitors; AID 1745845; note: % is set by controls: 0 for no effect and ±100 for the full control effect; nearly all actives have a fitted effect of over 55% in size
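ATXN2-luciferase reporter cells (luciferase flanked by upstream and downstream ATXN2 gene portions) were treated 24 h at 37 °C with compounds at up to 57 uM. SteadyGlo luminescence gave expression; GF-AFC fluorescence gave viability.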
The depositor's hits bear a star; i = inactive; ? = inconclusive; / = no result shown; [ ] = remark or other dose. Calls come from the whole dose curve; as a rule, active = well fitted curve in the direction sought with a large enough effect; inconclusive = small, poorly fitted or top-dose-only effect, or another doubt; inactive = no such curve, though single readings can be large; an effect the other way counts as inactive or inconclusive. Potency is the fitted concentration of half-maximal effect.

SMILES	Nrf2 block	HepG2 viability	S2 tox	A549 viability	TGFb inhibitor	ATXN2 expr inh
COc1ccc(OC(=O)N(C)C[C@H]2OCc3cnnn3CCCC(=O)N([C@H](C)CO)C[C@H]2C)cc1	/	-19%	i	/	-2%	-16%
CC1(O)CCC2C3CCC4=CC(=O)CCC4(C)C34OC4CC21C (stereo unspecified)	-7%	-9%	i	-2%	-4%	3%
Cc1nc(C)c(C(=O)NN=Cc2ccc(N(CCCl)CCCl)cc2)s1	-18%	-6%	i	8%	?	?
O=C(Nc1cc(Cl)cc(Cl)c1)N1Cc2ccccc2-n2nncc2C1	/	-26%	?	/	1%	-24%
OC1(c2ccc(Cl)cc2)CCN(Cc2c[nH]c3ccccc23)CC1	-6%	-38%	i	-9%	?	?
CC(C)N(CCNC(=O)CN1CCCC1=O)C(C)C	/	/	/	/	/	0%
COc1cc([C@@H]2c3cc4c(cc3C[C@H]3COC(=O)[C@@H]32)OCO4)cc(OC)c1O	?	4%	/	-5%	-20%	/
CCC(C(N)=O)N1CCCC1=O (stereo unspecified)	/	/	i	/	/	5%
COc1ccc(CCNC(=O)COC(=O)Cc2ccccc2)cc1	-8%	-4%	i	3%	-2%	-1%
CCOc1ccc(S(=O)(=O)Nc2cccc(C(=O)N3CCN(c4ccccn4)CC3)c2)cc1	/	0%	?	/	-12%	/
CC12CC[C@H]3[C@@H](CCC4(O)C[C@H](O)CCC34/C=N/NC(=O)Cc3ccccc3)C1(O)CCC2C1=CC(=O)OC1 (stereo partly specified)	?	-41%	i	-25%	-23%	?
COC(=O)C1=C(c2cccc(OCc3ccccc3)c2)C[C@@H]2CC[C@H]1N2C(=O)NCc1ccc(OC)c(OC)c1	?	3%	?	-3%	2%	-24%
Oc1cc(Cl)cc(Cl)c1Cl	3%	-25%	i	-3%	?	-10%
Cc1ccc(Cl)cc1N1CCN(c2ncnc3c2nc2n3CCCC2)CC1	?	1%	/	-6%	-21%	/
O=C(Nc1ccc(Cl)c(C(F)(F)F)c1)C1CCCN(S(=O)(=O)c2cccc3cccnc23)C1 (stereo unspecified)	/	-25%	/	-2%	?	/
Nc1ccc(CC(N)c2csc(Nc3ncccn3)n2)cc1 (stereo unspecified)	/	-4%	i	/	-5%	-24%
